Experiment [1] can be described thus: growth inhibition of DIPG glioma cells, dose response, cell-based, SU-DIPG-XIII, MIPE4.0, CellTiter-Glo, qHTS (AID 1347061; cut-off not given, nearly all actives have AC50 up to about 37 µM;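 also: cells exposed to compound for 48 hours before readout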). The following applies: SU-DIPG-XIII viability, CellTiter-Glo ATP luminescence. For orientation: In ATP-based viability assays light output follows the ATP content of the culture.
Experiment [2] can be described thus: growth inhibition of DIPG glioma cells, dose response, cell-based, JHH-DIPG-1, MIPE4.0, CellTiter-Glo, qHTS (AID 1347062; cut-off not given, nearly all actives have AC50 up to about 27 µM;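 as to AC50: cells exposed to compound for two days before readout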). The following applies: JHH-DIPG-1 viability, CellTiter-Glo ATP luminescence.
Experiment [3] can be described thus: growth inhibition of DIPG glioma cells, dose response, cell-based, SU-DIPG-IV, MIPE4.0, CellTiter-Glo, qHTS (AID 1347063).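 Also: compound exposure lasted 48 hours before the viability readout.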 The following applies: SU-DIPG-IV viability, CellTiter-Glo ATP luminescence.
Experiment [4] is described as follows: viability loss in pontine glioma line – cell-based, SU-DIPG-XXV, MIPE5.0, CellTiter-Glo, qHTS, dose response (AID 1347065; cut-off not given, nearly all actives have AC50 up to about 26 µM;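 also: cells exposed to compound for 48 hours before ATP readout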). The following applies: CellTiter-Glo ATP luminescence.
Experiment [5] is described as follows: SU-DIPG-VI glioma cell viability, MIPE4.0 library, CellTiter-Glo luminescence, qHTS (AID 1347066).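 Also: cells exposed to compound for 48 hours before readout.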 The following applies: CellTiter-Glo ATP luminescence.
Experiment [6] can be described thus: JHH-DIPG-1 glioma cell viability, MIPE5.0 library, CellTiter-Glo luminescence, qHTS (AID 1347067; cut-off not given, nearly all actives have AC50 up to about 26 µM;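 also: cells exposed to compound for 48 hours before readout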). The following applies: JHH-DIPG-1 glioma viability, CellTiter-Glo ATP luminescence.
A short description of experiment [7]: SU-DIPG-XXV glioma cell viability, MIPE5.0 library, qHTS (AID 1347068; cut-off not given, nearly all actives have IC50 up to about 30 µM). (In general: qHTS replaces the single test concentration by a dilution series.)
Experiment [8] is described as follows: growth inhibition of DIPG glioma cells, dose response, cell-based, SU-DIPG-XIII, MIPE5.0, CellTiter-Glo, qHTS (AID 1347064; cut-off not given, nearly all actives have AC50 up to about 23 µM). The following applies: SU-DIPG-XIII viability, CellTiter-Glo ATP luminescence.
Experiment [9] in a line: sensitizers of A549 cells to miR-34 induction, primary screen, imaging, A549 dox-inducible miR-34, nuclei and caspase counts (AID 1347080;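 active = compounds whose cell count with miR-34 switched on is under 0.7 times the count with it off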). The following applies: A549 miR-34 inducible, Hoechst nuclei count, 48 h.
Experiment [10] can be described thus: survival rescue of mitochondrial mutant cells in low glucose, primary screen, MELAS cybrids, Rieske KO mouse fibroblasts, CellTiter-Glo (AID 1508586;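 active = mean z-score across replicates of 1.96 or higher in either the MELAS or the Rieske mutant cell line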;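 also: z relative to plate mean and SD of compound and empty wells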).
Setting [11] is: stronger effect = lower value, cell number ratio, induced over uninduced.
[12] abbreviates: measured here: relative caspase fold change +Dox/-Dox.
[13] abbreviates: measured here: total cells with miR-34 induction, stronger effect = lower value.
Where [14] appears, read: measured here: total cells without miR-34 induction.

Records with an inconclusive call do not appear. Activity calls are given as the source filed them. Unless noted, the limit is not given here; nearly all actives have AC50 up to about 30 µM.

`COc1ccc(CC2SC(=O)NC2=O)cc1C(=O)NCc1ccc(C(F)(F)F)cc1` (stereo unspecified): the call in [1], in [2], in experiment [3], in experiment [4], in experiment [5] and in experiment [6] was inactive. Further, in experiment [7], the compound was called inactive.
Usually AC50 stands for the concentration at which the activity in the assay is half-maximal. Regarding `O=C(C=CC#Cc1cccc(NS(=O)(=O)c2ccccc2)c1)NO`, the AC50 is 14.8 µM (active) in [1], 9.35 µM (active) in experiment [2], 4.18 µM (active) in experiment [3] and 18.7 µM (active) in [5].
Turning to `Cc1nc2c([nH]1)CCN(C(=O)c1ccc(NC(=O)c3ccccc3-c3ccccc3)cc1)c1ccccc1-2`, the compound was classed as inactive in experiment [1], in experiment [2], in [3], in experiment [8], in experiment [5] and in [6]. The compound was called inactive in experiment [7]. Moreover, the fold change in [9] (setting [11]) was 0.926 (inactive); in [9] (setting [12]), 0.734. The cell count in experiment [9] (setting [13]) amounted to 8050; in experiment [9] (setting [14]), 8690. Moreover, the z-score in experiment [10] (MELAS cybrid survival, CellTiter-Glo 48 h, stronger effect = higher value) was -0.466 (inactive); in experiment [10] (Rieske KO mouse fibroblast survival, CellTiter-Glo 72 h), 0.668.
In the case of `CCCCCCCCCCCCCC(=O)N[C@H](CO)[C@H](O)c1ccc([N+](=O)[O-])cc1`, the outcome in [1] was inactive. Further, the AC50 in experiment [2] was 2.96 µM (active); in experiment [3] it was 4.69 µM (active); in experiment [4] it was 18.6 µM (active). Besides, the values for the fold change in experiment [9] (setting [11]) and in [9] (setting [12]) were 0.96 (inactive) and 0.781, respectively. For the same compound, the cell count in [9] (setting [13]) worked out at 6010; in experiment [9] (setting [14]) it was 6250.
For `CC(C)(O)Cn1c(NC(=O)c2ccc(-c3cn[nH]c3)s2)nc2cc(CN3CCOCC3)ccc21`, the AC50 in experiment [1] was 2.64 µM (active); in experiment [2] it was 0.743 µM (active); in [3] it was 1.48 µM (active); in [5] it was 2.64 µM (active).
